Source: PubChem BioAssay
PrPC TRFRET – cell surface PrPC inhibition, primary TR-FRET screen; P04156; TR-FRET read-out; inhibition, % at 13.8 µM; 0.43% of 370,000 active; AID 720596; in the data active means inhibition above about 24%
FBA Mtb inh – inhibitors of M. tuberculosis fructose-bisphosphate aldolase; P9WQA3; purified M. tuberculosis FBA, fluorescence read-out; inhibition, % at 1 µM; 2.3% of 360,000 active; AID 588726; in the data active means inhibition above about 27%
Target sequence (P9WQA3 whole entry, looked up): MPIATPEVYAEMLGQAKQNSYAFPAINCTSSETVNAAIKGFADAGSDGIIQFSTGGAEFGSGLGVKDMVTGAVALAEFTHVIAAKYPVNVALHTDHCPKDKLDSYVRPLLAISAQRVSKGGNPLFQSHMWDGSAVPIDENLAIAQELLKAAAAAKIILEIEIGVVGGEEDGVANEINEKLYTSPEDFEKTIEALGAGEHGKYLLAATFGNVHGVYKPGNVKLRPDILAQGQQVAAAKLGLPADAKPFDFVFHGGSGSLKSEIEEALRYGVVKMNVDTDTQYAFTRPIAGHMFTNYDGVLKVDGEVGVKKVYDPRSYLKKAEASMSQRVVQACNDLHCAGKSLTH
BJeLR lethal – BJeLR cell viability loss; AID 1554; 0.17% of 300,000 active; BJeLR (HRASV12) viability, CellTiter-Glo ATP luminescence, 48 h; inhibition, % (test concentration not listed); in the data active means inhibition above about 50%
RecA splice inh – inhibitors of M. tuberculosis RecA intein splicing. P9WHJ3. cell-free RecA intein splicing, fluorescence. inhibition, % (no concentration beside the values). 0.75% of 290,000 active. AID 2221; in the data active means inhibition above about 30%
GDH-TPI counter – counter-screen for M. tuberculosis FBA inhibitors: GDH-TPI coupled enzymes. AID 588335. inhibition, % at 4.8 µM. GDH-TPI coupled enzyme counterscreen, NADH absorbance. 1.2% of 360,000 active; in the data active means inhibition above about 30%
Numbers stand for hits; i = inactive; nt = no result given; + = active, no number. Shown are actives, neighbours in structure and some others; about 4.2% of the full set was active somewhere.

SMILES | PrPC TRFRET | FBA Mtb inh | BJeLR lethal | RecA splice inh | GDH-TPI counter
COC(=O)c1ccc(COC(=O)CSCC(=O)Nc2ccc(C)cc2C)cc1 | i | i | nt | nt | i
Cc1nc(SCc2nc3ccccc3[nH]2)c2oc3ccccc3c2n1 | i | i | i | i | i
CCOc1ccccc1Oc1c(C)oc2c(CN3CCN(C)CC3)c(O)ccc2c1=O | i | 138.5 | nt | nt | 42.1
O=C(c1ccco1)N1N=C(c2cccs2)CC1c1cc([N+](=O)[O-])ccc1O (centres undefined) | i | i | i | i | 45
COCCCNC(=O)C[C@H]1C[C@@]2(C(=O)OC)C(=C[C@H](C(C)C)O[C@@H]2C2CC2)N(CCC2=CCCCC2)C1=O | i | nt | nt | nt | nt
COc1ccc(/C=C(/NC(=O)c2cccs2)C(=O)Nc2ccc(C)cc2)cc1OC | i | i | i | i | i
CC(C)C[C@H]1COc2c(Cl)cccc2S(=O)(=O)N1 | i | nt | nt | nt | nt
O=C(c1nc2nc(-c3cccs3)cc(C(F)(F)F)n2n1)N1CCN(Cc2ccccc2)CC1 | i | 145 | i | i | i
CN1CCN(CCCNC(=O)c2ccc(/C=C3\Sc4ccccc4N(Cc4ccc(F)cc4)C3=O)cc2)CC1 | i | i | i | i | i
O=C(CCCN1C(=O)c2ccccc2C1=O)NC1CCCCCC1 | i | i | i | i | i
C=CC(=O)Nc1cccc(Oc2ccnc3[nH]ccc23)c1 | nt | 180.0 | nt | nt | i
Cc1c(/C=N/NC(N)=O)c2ccccn2c1C(=O)c1ccncc1 | i | i | i | i | 56
COc1ccc(/C=N/NC(=O)c2c(C)nc3ccc(Br)cn23)cc1OC | i | i | i | i | 46
COc1ccc(NC(=S)NC(NC(=O)CCl)C(Cl)(Cl)Cl)c([N+](=O)[O-])c1 (centres undefined) | nt | i | i | 55 | i
CCNC(=O)/C(C#N)=C/c1c(N2CCN(c3cccc(Cl)c3)CC2)nc2c(C)cccn2c1=O | i | i | i | i | i
COCCCNC(=O)c1ccc2c(c1)NC(=O)C(C)(C)O2 | i | nt | nt | nt | nt
CC(C)c1cc(Cn2c3ccccc3c(=O)n2C(C)Cn2cc(COc3ccccc3)nn2)on1 (centres undefined) | i | nt | nt | nt | nt
Cn1c2nc(=O)n(-c3ccccc3)c(=O)c-2nc2c1CCCC2 | nt | 184 | nt | nt | i
COc1ccc(S(=O)(=O)/C(C#N)=C/Nc2ccc(NC(C)=O)cc2)cc1 | i | i | i | i | 31
N#CC1(NC(=O)COC(=O)c2nccnc2N)CCCCC1 | i | 165 | i | i | i
Cc1cc(C(=O)Nc2ccc(N3CCOCC3)cc2)c2ccccc2n1 | i | i | i | i | i
O=C(N/N=C/c1cccn1-c1ccc([N+](=O)[O-])cc1)c1cccnc1 | i | i | i | i | 53
O=C1CSc2ccc(C(=O)N3CCCC(C(=O)N4CCN(c5ccc(F)cc5)CC4)C3)cc2N1 (centres undefined) | i | nt | nt | nt | nt
CCCCCCCCNC(=O)C1CSCCS(=O)(=O)N1Cc1ccccc1 (centres undefined) | i | nt | nt | nt | nt
CCOC(=O)c1c(CC(C)C)csc1NC(=O)C(C)C | i | i | i | i | i
SMILES | PrPC TRFRET | FBA Mtb inh | BJeLR lethal | RecA splice inh | GDH-TPI counter
CC(C)n1c(=O)c2ccccc2n1Cc1cn(Cc2cccnc2)nn1 | i | 154 | nt | nt | nt
Oc1cccc(/C=N/Nc2nn3cnnc3c3ccccc23)c1 | i | i | i | i | i
Cc1ccc(C2c3c(oc4ccc(Cl)cc4c3=O)C(=O)N2CCCN2CCOCC2)o1 (centres undefined) | nt | nt | i | 36 | nt
CC(C)CS(=O)(=O)C1=NSC2=NC(=O)/C(=C\c3ccc(OC(=O)c4ccco4)cc3)C(=N)N21 | i | i | i | 41 | i
O=C(CSc1nnc(Cc2ccccc2)o1)Nc1ccccc1 | i | i | nt | i | i
COC(=O)C1CN(Cc2ccccc2)CCS(=O)(=O)N1Cc1ccccc1F (centres undefined) | i | nt | nt | nt | nt
C[C@H]1[C@H](NC(=O)c2ccc(Cl)c(Cl)c2)CC[C@@]23CCCN2C(=O)CCC[C@@H]13 | i | nt | nt | nt | nt
Cc1ccc(S(=O)(=O)CCC(=O)c2ccc(O)cc2O)cc1 | i | i | i | i | 43
N#Cc1c(N)nc2c(c1-c1ccc(F)cc1)CCC2 | i | 64 | i | i | i
Cc1cccc(C(=O)N[C@@H]2CC[C@@]34CCCN3C(=O)CCC[C@H]4[C@H]2C)c1 | i | nt | nt | nt | nt
Cc1cccc(NS(=O)(=O)c2cc(NC(=O)CC(=O)c3ccc([N+](=O)[O-])cc3)ccc2C)c1 | nt | nt | i | i | nt
O=C(NCc1cccnc1)c1cnc2sccn2c1=O | i | i | i | i | 41
O=C(NNC(=O)c1cccs1)c1ccc(Cl)c(S(=O)(=O)N2CCCC2)c1 | i | i | nt | nt | i
O=C(CSc1nnc(NC(=O)c2ccco2)s1)NC1CCCC1 | i | i | i | i | 40
